Measured values taken from PMC5540273 (PLoS ONE, 2017).

Each molecule was assayed on CDKL2. Conditions: concentration: 1 μM, replicates: in singlicate; n = 1.
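Note: KINOMEscan kinase panel screen.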

| Compound | %Inh |
| --- | --- |
| Cc1ccc(-c2cc(-c3c[nH]nc3-c3ccccn3)ccn2)cc1 [GW684088] | 28% |
| Cl.Oc1ccc(-c2nc(-c3ccccc3)[nH]c2-c2ccncc2)cc1 [SB-428218] | 32% |
| COc1ccc(C2=C(Nc3cccc(C(=O)O)c3)C(=O)NC2=O)cc1 [SB-390765] | 37% |
| COc1ccc2nc(-c3cccc(C)n3)nc(Nc3ccncc3)c2c1 [GSK204919] | 24% |
| CC1=C(C(=O)Nc2cc3cn[nH]c3cc2F)C(c2ccc(C(F)(F)F)cc2)CC(=O)N1 (centres unmarked) [GSK429286] | 4% |
| Cn1ccc2ncnc(Oc3cccc(C(=O)Nc4ccccc4)c3)c21 | 13% |
| Cl.NC(=O)c1cccc(Nc2nccc(Nc3ccc(Oc4cccc(Cl)c4)c(Cl)c3)n2)c1 [GW659008] | 23% |
| COc1ccc(Nc2nccc(-c3cccc(NC(=O)c4cc5cc(F)ccc5[nH]4)c3)n2)cc1 [GSK1229782] | 30% |
| O=C(Nc1n[nH]c2nc(-c3nccs3)c(Br)cc12)C1CCCC1 [SB-742609] | 88% |
| CCn1c(-c2ccccn2)nc2cnccc21 [SB-736398] | 17% |
| Cn1ccc2ncnc(Oc3ccc(Nc4nc5ccccc5[nH]4)cc3)c21 | 0% |
| CS(=O)(=O)c1ccc(-c2nc3n(c2-c2ccncc2)CCC3)cc1 [SKF-105942] | 17% |
| Nc1nc(-c2nccs2)c(-c2ccnc3ccccc23)s1 [GW693542] | 26% |
| COc1cccc(NC(=O)NC2CCN(c3ccnc(Nc4ccc(F)cc4)n3)C2)c1 (centres unmarked) [GSK1379721] | 61% |
